MITF inh: human MITF inhibition, primary screen; O75030; inhibition, % at 2.6 µM; actives 0.91% (n = 650,000); AlphaScreen MITF homodimerization, bead proximity signal; in the data active = inhibition above about 50%
TEAD-YAP block: TEAD-YAP interaction inhibition; actives 1.4% (n = 640,000); inhibition, % at 9.12 µM; HEK-TIYL cells, TEAD-Gal4/YAP UAS-luciferase luminescence; AID 1259422; in the data active = inhibition above about 32%
FBW7 activator: activators of human E3 ligase FBW7 | normalized activity (activation), % at 26.1 µM | actives 0.13% (n = 650,000) | AlphaScreen FBW7–phospho-cyclin E peptide binding, activator screen | Q969H0; in the data active = normalized activity above about 1.9%;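 also: purified mutant Fbw7 with reduced substrate affinity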
Target sequence (Q969H0 whole entry, looked up): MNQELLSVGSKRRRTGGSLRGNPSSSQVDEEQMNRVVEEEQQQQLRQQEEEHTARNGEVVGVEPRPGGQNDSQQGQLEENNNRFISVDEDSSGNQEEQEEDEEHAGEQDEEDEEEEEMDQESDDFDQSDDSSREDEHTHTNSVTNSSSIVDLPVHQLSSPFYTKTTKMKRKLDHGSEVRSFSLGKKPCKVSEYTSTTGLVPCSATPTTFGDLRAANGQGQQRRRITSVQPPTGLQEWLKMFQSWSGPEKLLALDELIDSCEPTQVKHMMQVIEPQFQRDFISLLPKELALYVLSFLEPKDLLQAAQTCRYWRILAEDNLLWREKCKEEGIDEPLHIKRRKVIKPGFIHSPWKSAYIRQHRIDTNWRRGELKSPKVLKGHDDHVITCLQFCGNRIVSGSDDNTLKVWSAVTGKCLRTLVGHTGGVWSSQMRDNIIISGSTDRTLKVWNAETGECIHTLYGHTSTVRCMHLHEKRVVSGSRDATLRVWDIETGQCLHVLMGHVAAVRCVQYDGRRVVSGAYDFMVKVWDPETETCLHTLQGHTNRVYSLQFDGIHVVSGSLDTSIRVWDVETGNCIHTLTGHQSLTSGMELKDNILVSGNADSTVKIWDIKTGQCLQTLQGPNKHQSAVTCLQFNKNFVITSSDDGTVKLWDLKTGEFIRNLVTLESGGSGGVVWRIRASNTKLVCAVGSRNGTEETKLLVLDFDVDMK
GPR151 ag: activators of human GPR151; Q8TDV0; activation, % at 11.2 µM; PathHunter beta-arrestin GPR151 cells, luminescence; actives 1% (n = 650,000); in the data active = activation above about 4.9%
Of the large screens only hits and unclear results are named; the others gave an inactive call. Sampled rows, rich in hits. Any-hit rate of the full collection: about 3.5%.

CCN(CC)S(=O)(=O)c1cc(C(=O)Nc2ccc(Br)cc2)ccc1F	none
Cc1ccn2cc(-c3ccccc3Br)nc2c1	TEAD-YAP block 33
N[C@@H](Cc1ccc(F)cc1)c1nc2ccc(-c3cn[nH]c3)cc2c(=O)[nH]1	TEAD-YAP block 84.6
COc1ccc(CC(=O)NCc2ccc(Cl)cc2)cc1	TEAD-YAP block 39.5
Cc1oc(-c2ccccc2Cl)nc1CSCC(=O)N1CCCC1	TEAD-YAP block 58
Cc1ccc2c(c1)cc(CN(Cc1cccs1)C(=O)c1cccs1)c1nnnn12	none
COc1cccc(C2=NN3C(C2)c2cccc(OC)c2OC3c2cc(OC)c(OC)c(OC)c2)c1 (stereo unspecified)	TEAD-YAP block 32
N/C(=N\OC(=O)c1ccccc1F)c1ccccn1	TEAD-YAP block 82
COCc1c(C#N)c(Sc2nnc(N)s2)nc(C)c1[N+](=O)[O-]	MITF inh 55
COc1ccc(CCNc2cc(-c3c(C)nn(C)c3C)ncn2)cc1	none
COc1ccc(/C(C)=N/Nc2nncc3ccccc23)cc1	TEAD-YAP block 33
COC(=O)c1ccc(Nc2nccc(-c3ccccc3)n2)cc1	none
O=C1CCCN1CCCNc1nc(Nc2cnccn2)nc2c1ncn2-c1ccsc1	TEAD-YAP block 75
CC(=O)Nc1ccc(NC(=O)c2ccnc(-c3cccs3)c2)cc1	none
OC(c1cn2cc(-c3ccccc3)nc2s1)(C(F)(F)F)C(F)(F)F	TEAD-YAP block 55.1
COc1cc(/C=N/NC(=O)CCC(=O)N/N=C/c2ccc(O)c(OC)c2)ccc1O	none
CN(C)c1ccc(C2C=C(Nc3ccccc3)C(=O)N2c2ccccc2)cc1 (stereo unspecified)	none
CCCCOc1ccc(-c2nc(C=Nc3cc(Cl)ccc3Cl)c(O)o2)cc1	none
Fc1ccc(-n2ncc3c(Oc4ccc(Cl)cc4)ncnc32)cc1	TEAD-YAP block 42
O=C(c1ccccc1)N1CCN(CCCc2ccccc2)CC1	none
COC(=O)C(Sc1c(O)cc(C)oc1=O)(C(F)(F)F)C(F)(F)F	none
COc1ccc2cc3cc(C(=O)N4CCCCC4C)oc3nc2c1 (stereo unspecified)	TEAD-YAP block 36
Cc1cc(Cl)ccc1Nc1nc(N2CCOCC2)nc2c1cnn2C	none
CCCOC(=O)C1=C(C)NC2=C(C(=O)CCC2)C1c1ccccc1OCCC (stereo unspecified)	none
C/C(=N/NC(=O)c1ccccc1)C1CC1	none
O=C(CCl)N1CCN(S(=O)(=O)c2ccccc2)CC1	TEAD-YAP block 34.5
N#Cc1c(NC(=O)c2nn3c(C(F)(F)F)cc(-c4cccs4)nc3c2Cl)sc2c1CCCCC2	none
O=Cc1ccc(OCc2cccc(C(=O)O)c2)c(Cl)c1	TEAD-YAP block 88
O=S(=O)(c1ccc(S(=O)(=O)N2CCC3(CC2)OCCO3)cc1)N1CCCC1	none
CC1CCCCN1C(=O)CSc1nnc(-c2ccc3c(c2)OCO3)o1 (stereo unspecified)	none
COc1cc(CNc2nccn3c(-c4ccc5ccccc5c4)cnc23)cc(OC)c1OC	FBW7 activator 2.0
COc1cc2nc(-c3cccc(N)c3)nc(Nc3ccc(Oc4ccccc4)cc3)c2cc1OC	TEAD-YAP block 36
O=S(=O)(Cc1ccccc1)N1CCN(CC2CC3C=CC2C3)CC1 (stereo unspecified)	none
Nc1cccc(-c2cnc3c(Nc4ccc(Cl)cc4)nccn23)c1	TEAD-YAP block 65
CCN(CC)CCn1c2ccccc2n2cc(-c3ccc(Br)cc3)nc12	FBW7 activator 3.6
NC(=S)N/N=C/c1cccc2ccccc12	none
CC(C)n1cnc2c(Nc3ccc(N4CCOCC4)cc3)nc(Nc3ccccn3)nc21	TEAD-YAP block 33
CC(C)N(Cc1ccccc1)C(=O)CCS(=O)(=O)c1ccc2c(c1)OCC(=O)N2	none
O=S(=O)(Nc1cccc2cn[nH]c12)c1ccc(F)cc1	none
Cc1sc2ncnc(Sc3nnc(N)s3)c2c1C	TEAD-YAP block 36.7
Cc1cc(OCC(=O)O/N=C(\N)c2cccc([N+](=O)[O-])c2)ccc1Cl	none
CCOc1ccc(NC(=O)c2cc(OC)nc3ccccc23)cc1	TEAD-YAP block 52.3
c1ccc(COC2CCN(Cc3nc(-c4ccccn4)no3)CC2)nc1	none
Cn1nc(-c2cccnc2)nc2c(=O)n(C)c(=O)nc1-2	TEAD-YAP block 96.7
CCc1nnc2n1N(C(C)=O)C(c1ccc(Cl)cc1)=C(C(C)=O)S2	none
CCOC(=O)C1CNC(=S)NC1(C)O (stereo unspecified)	none
CSc1ccc2nc(N3CCN(C(=O)c4c(C)cnn4C)CC3)sc2c1	TEAD-YAP block 44
O=C(NCC1CCCN(C(=O)CCCn2cncn2)C1)c1ccc(-c2ccccc2)cc1 (stereo unspecified)	none
CC1=NN(c2nc(-c3ccc(C)cc3)cs2)C(=O)C1C(c1ccccc1)C(C#N)C(N)=O (stereo unspecified)	TEAD-YAP block 75.3
c1nc(N2CCOCC2)c2sc3nc(N4CCCCC4)c4c(c3c2n1)CCCC4	none
CCOC(=O)C1CCCN(Cc2ccc(NC(C)=O)cc2)C1 (stereo unspecified)	none
O=c1c2nccnc2n(Cc2c(F)cccc2Cl)c(=O)n1Cc1ccc(F)cc1	none
O=[N+]([O-])c1cc2c(c(CN(Cc3ccco3)S(=O)(=O)c3ccccc3F)c1)OCOC2	TEAD-YAP block 47.4
Cc1ccc(S(=O)(=O)N2CCC(C(=O)NCC(C)(C)C)CC2)cc1	none
CN(C)CC(=O)Nc1ccccc1Cl	none
NC(=O)C(C(=O)/C=C/c1ccc(Cl)cc1)=C1SCCS1	TEAD-YAP block 44
COc1cccc2c(C)c(C(=O)N3CCC(C(=O)c4cccnc4)CC3)[nH]c12	none
O=C(NCc1cccnc1)/C(=C/c1ccc(-c2cccc(Cl)c2)o1)S(=O)(=O)c1ccccc1	TEAD-YAP block 53
Cc1ccc(/C=N/NC(=O)CNc2ccccc2C)cc1	TEAD-YAP block 44.3
COc1cccc(/C=C2/NC(=O)N(c3ccccc3)C2=O)c1O	TEAD-YAP block 35
CCOC(=O)C1(Cc2cccc(OC)c2)CCN(Cc2c(C)nc3sccn23)CC1	none
CC(=O)N1CCc2c(sc(NC(=O)CCc3ccccc3)c2C#N)C1	TEAD-YAP block 54
O=C(NCCc1ccccc1)c1ccccc1Br	TEAD-YAP block 33.7
COc1ccc(/C=C(/NC(=O)c2ccccc2)C(=O)N/N=C/c2cccc(O)c2)cc1OC	none
CNC(=O)c1ccccc1Nc1cc(NC(=O)Cc2ccsc2)ncc1C(F)(F)F	TEAD-YAP block 77
COc1cc(NC(=O)c2cccc(-n3cc(NS(=O)(=O)Cc4ccccc4)cn3)c2)cc(OC)c1OC	TEAD-YAP block 39
CC(C)OC(=O)C1=C(N)SC(C(=O)c2ccccc2)C1c1ccccc1 (stereo unspecified)	none
Cc1ccc(NS(=O)(=O)c2cc(C(=O)O)cc(C)c2C)cc1	none
COC(=O)C(NC(C)=O)(Nc1sc2c(c1C#N)CCC(C(C)(C)C)C2)C(F)(F)F (stereo unspecified)	none
C=CCN1C(=O)S/C(=C/c2cn(C)c3ccccc23)C1=O	none

From PubChem BioAssay
